Experimental data as given in PubChem BioAssay (EPA / NIEHS).
Results filed as inconclusive are left out. The source made the active and inactive calls. Rule for the calls, unless noted: active = hit-call score of the fitted dose curve at least 0.9, where 1 is the maximum; inactive = score below 0.9.

Columns and labels:
[1] = CCTE_Shafer_MEA_dev_firing_rate_mean: CCTE's Neural Network Formation Assay for Mean Firing Rate, Shafer Lab (AID 2284031)
Method in brief: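 Primary rat cortical neurons on 48-well MEA plates, exposed from plating day 0 with dosing renewed on DIV 5 and 9. Mean well firing rate over active electrodes, recorded days 5, 7, 9, 12, summarised as trapezoidal AUC.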

[2] = CCTE_Shafer_MEA_dev_per_burst_spike_percent: CCTE's Neural Network Formation Assay for Percent of Spikes in a Burst, Shafer Lab (AID 2284032);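 note: fitted as a decrease in burst spike percentage below DMSO baseline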
Method in brief: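 Rat primary cortical neurons on 16-electrode MEA wells, dosed from plating day 0 for 12 days with renewal on DIV 5 and 9; spikes-in-bursts percentage averaged over bursting electrodes, collapsed as AUC across days 5, 7, 9, 12; loss direction versus DMSO.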

[3] = CCTE_Shafer_MEA_dev_active_electrodes_number: CCTE's Neural Network Formation Assay for Number of Active Electrodes, Shafer Lab (AID 2284040; active = hit-call score of the fitted dose curve at least 0.9, where 1 is the maximum;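 note: potency for loss of active electrodes versus DMSO so lower counts are hits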)
Method in brief: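 Primary rat cortical neurons on 16-electrode MEA wells, exposed from day 0 through day 12 with compound renewed at DIV 5 and 9 feeds. Active electrodes (mean firing ≥5 spikes/min) counted at DIV 5, 7, 9, 12; trapezoidal AUC across days, loss-of-signal versus DMSO.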

[4] = CCTE_Shafer_MEA_dev_burst_rate: CCTE's Neural Network Formation Assay for Burst Rate, Shafer Lab (AID 2284042)
Method in brief: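 Primary rat cortical neurons on PEI-coated 48-well MEA plates (laminin added with cells at plating) (16 electrodes/well), exposed from plating to day 12, dosing renewed at DIV 5 and 9. Burst rate averaged over active electrodes, recorded DIV 5, 7, 9, 12, summarized as AUC; loss versus DMSO.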

[5] = CCTE_Shafer_MEA_dev_bursting_electrodes_number: CCTE's Neural Network Formation Assay for Number of Bursting Electrodes, Shafer Lab (AID 2284043; active = hit-call score of the fitted dose curve at least 0.9, where 1 is the maximum;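 note: potency is for loss of bursting electrodes relative to DMSO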)
Method in brief: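 Primary rat cortical neurons plated on 16-electrode MEA wells, exposed from day 0 with compound renewed at DIV 5 and 9. Electrodes bursting ≥1 burst per 2 min counted on days 5, 7, 9 and 12; trapezoidal AUC across days, fitted for loss versus DMSO.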

[6] = CCTE_Shafer_MEA_dev_per_burst_interspike_interval: CCTE's Neural Network Formation Assay for Burst Interspike Interval, Shafer Lab (AID 2284044);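 note: mean spike spacing inside bursts as AUC over recordings on days 5 7 9 12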
Method in brief: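 Rat cortical primary cultures, 16 electrodes/well; compound from plating, renewed with full media change DIV 5 and 9. Spikes via adaptive detector; per-burst ISI well-mean over active bursting electrodes; AUC of DIV 5/7/9/12 recordings; loss-direction fit vs DMSO.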

[7] = CCTE_Shafer_MEA_dev_burst_duration_mean: CCTE's Neural Network Formation Assay for Mean Burst Duration, Shafer Lab (AID 2284045)
Method in brief: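 Primary rat cortical neurons on 48-well 16-electrode MEA plates, exposed from day 0 with renewal at DIV 5 and 9; spontaneous activity recorded on days 5, 7, 9, 12. Well-mean burst duration across bursting electrodes, collapsed as trapezoidal AUC; DMSO baseline.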

[8] = CCTE_Shafer_MEA_dev_interburst_interval_mean: CCTE's Neural Network Formation Assay for Mean Interburst Interval, Shafer Lab (AID 2284046);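 note: well-mean interburst interval of bursting electrodes as AUC over four recording days; curve fitted for decrease in interburst interval relative to DMSO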
Method in brief: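 Recordings on days 5, 7, 9 and 12 give well-mean interburst interval across actively bursting electrodes, summarized as area under the curve. Cultures: rat cortical neurons, continuous exposure from day 0, compound renewed at feeds; decrease analyzed versus DMSO.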

[9] = CCTE_Shafer_MEA_dev_inter_network_spike_interval_mean: CCTE's Neural Network Formation Assay for Mean Inter-network Spike Interval, Shafer Lab (AID 2284047)
Method in brief: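 Primary rat cortical neurons on 16-electrode MEA wells, exposed from plating day 0 through DIV 12, compound renewed at DIV 5 and 9 media changes. Mean interval between network-spike peaks recorded DIV 5, 7, 9, 12; collapsed as trapezoidal AUC, fitted downward versus DMSO.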

[10] = CCTE_Shafer_MEA_dev_network_spike_number: CCTE's Neural Network Formation Assay for Number of Network Spikes, Shafer Lab (AID 2284048)
Method in brief: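 Primary rat cortical neurons on PEI/laminin 48-well MEA plates, dosed from plating day 0 for 12 days, renewed at DIV 5 and 9. Network spike counts recorded DIV 5, 7, 9, 12, collapsed as trapezoidal AUC; DMSO baseline.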

[11] = CCTE_Shafer_MEA_dev_network_spike_peak: CCTE's Neural Network Formation Assay for Mean Number of Electrodes in Network Spike, Shafer Lab (AID 2284049);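 note: fitted for loss of signal meaning fewer electrodes in network spikes than DMSO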
Method in brief: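 Network-spike peak electrode count from recordings on days 5, 7, 9 and 12 was combined as trapezoidal area under the curve. Rat cortical cultures were treated continuously from plating, with compound renewed at each feed (DIV 5, 9); fits versus DMSO.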

[12] = CCTE_Shafer_MEA_dev_spike_duration_mean: CCTE's Neural Network Formation Assay for Mean Spike Duration, Shafer Lab (AID 2284051);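 note: mean network spike duration pooled as area under curve over DIV 5 to 12 recordings; potency for a decrease in mean network spike duration versus DMSO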
Method in brief: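 Primary rat cortical neurons on 16-electrode MEA wells (PEI-coated, laminin in plating drop), exposed from plating through DIV 12 with compound renewed at DIV 5 and 9. Mean network-spike duration recorded DIV 5, 7, 9, 12; trapezoidal AUC across days, DMSO baseline.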

[13] = CCTE_Shafer_MEA_dev_network_spike_duration_std: CCTE's Neural Network Formation Assay for Standard Deviation of Network Spike Duration, Shafer Lab (AID 2284052);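 note: area under curve of spike duration SD across recording days 5 to 12; hits are decreases in network spike duration SD versus DMSO vehicle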
Method in brief: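 Primary rat cortical neurons on PEI-coated 16-electrode MEA wells, exposed from plating day 0 through day 12 with compound renewed at DIV 5 and 9. Network spike duration SD recorded on days 5, 7, 9, 12, collapsed as trapezoidal AUC; loss-of-signal fit versus DMSO.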

[14] = CCTE_Shafer_MEA_dev_per_network_spike_spike_number_mean: CCTE's Neural Network Formation Assay for Mean Number of Spikes in a Network Spike, Shafer Lab (AID 2284053);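 note: fitted as decrease in spikes per network spike relative to DMSO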
Method in brief: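 Primary rat cortical neurons on 48-well, 16-electrode MEA plates were exposed from plating to DIV 12, with dosing renewed on DIV 5 and 9. Spikes per network spike (0.05 s peak window) were recorded on DIV 5, 7, 9 and 12 and collapsed as trapezoidal AUC versus DMSO.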

[15] = CCTE_Shafer_MEA_dev_per_network_spike_spike_percent: CCTE's Neural Network Formation Assay for Percent of Spikes in a Network Spike, Shafer Lab (AID 2284054)
Method in brief: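 Rat primary cortical neurons were grown on 48-well MEA plates (16 electrodes/well), exposed from plating day 0 through day 12, with treatment renewed on DIV 5 and 9. Percent of spikes within 0.05 s network-spike peaks was measured, summarised as AUC across days 5, 7, 9, 12.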

[16] = CCTE_Shafer_MEA_dev_LDH: CCTE's Lactate Dehydrogenase Assay for Cytotoxicity in the Neural Network Formation Assay, Shafer Lab (AID 2284068; active = hit-call score of the fitted dose curve at least 0.9, where 1 is the maximum;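 note: exposure for twelve days from plating with re-dosing on DIV 5 and 9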)
Method in brief: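 Primary rat cortical neurons were plated on PEI/laminin MEA plates and exposed from day 0 for twelve days, with compound renewed at DIV 5 and 9. Cytotoxicity was determined by spectrophotometric LDH assay relative to DMSO.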

[17] = CCTE_Shafer_MEA_dev_AB: CCTE's Alamar Blue Assay for Cytotoxicity in the Neural Network Formation Assay, Shafer Lab (AID 2284083; active = hit-call score of the fitted dose curve at least 0.9, where 1 is the maximum;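 note: twelve days of exposure from plating with re-dosing on DIV 5 and 9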)
Method in brief: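 Primary rat cortical neurons on PEI-coated 48-well MEA plates, 1.5 x 10^5 cells/well in laminin drop; compound exposure from day 0 of plating for twelve days, renewed at medium changes on DIV 5 and 9. Viability read as resazurin reduction by fluorescence, relative to DMSO.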

[18] = CCTE_Shafer_MEA_dev_mutual_information_norm: CCTE's Neural Network Formation Assay for Mutual Information Normalization, Shafer Lab (AID 2284091);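 note: mutual information between electrodes summarised as area under curve across four recording days; potency is for a decrease in mutual information relative to DMSO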
Method in brief: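 Primary rat cortical neurons on PEI-coated 48-well MEA plates, 1.5 x 10^5 cells/well, exposed from day 0 through day 12 with re-dosing at DIV 5 and 9. Mutual information between electrodes recorded days 5, 7, 9, 12; trapezoidal AUC, loss-of-signal fit versus DMSO.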

[19] = CCTE_Shafer_MEA_dev_correlation_coefficient_mean: CCTE's Neural Network Formation Assay for Mean Correlation Coefficient, Shafer Lab (AID 2284093);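 note: well mean pairwise spike train correlation integrated as AUC over recording days 5 to 12; potency fitted for loss of correlation relative to DMSO vehicle wells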
Method in brief: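 Spontaneous activity recorded on days 5, 7, 9 and 12 post-plating; pairwise spike correlations are averaged across active electrodes and collapsed to an area-under-curve. Rat cortical cultures are dosed from plating through 12 days, with compound renewed at media changes.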

[20] = CCTE_Mundy_HCI_Cortical_Synap_Neur_Matur_NeuriteSpotCountPerNeuriteLength: CCTE's Synaptogenesis and Neurite Maturation Assay in rat cortical cells for Neurite Spot Count per Neurite Length, Mundy Lab (AID 2284210)
Method in brief: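 Rat primary cortical cultures, AraC added at DIV 5 to suppress glia; chemical exposure from DIV 7 to DIV 12. Fixed cells stained for MAP2 and synaptophysin plus Hoechst; synaptophysin puncta per neurite length quantified by high-content imaging, relative to DMSO.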

[21] = CCTE_Mundy_HCI_Cortical_Synap_Neur_Matur_NeuriteLength: CCTE's Synaptogenesis and Neurite Maturation Assay in rat cortical cells for Neurite Length, Mundy Lab (AID 2284214)
Method in brief: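 Rat primary cortical cultures, AraC added DIV 5, dosed DIV 7 through DIV 12 […]. Fixed, MAP2/synaptophysin immunostained with Hoechst; neurite length by high-content imaging, fitted in positive direction versus DMSO.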

[22] = CCTE_Mundy_HCI_Cortical_Synap_Neur_Matur_NeuriteSpotCountPerNeuron: CCTE's Synaptogenesis and Neurite Maturation Assay in rat cortical cells for Neurite Spot Count per Neuron Count, Mundy Lab (AID 2284215)
Method in brief: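 Rat primary cortical cells received AraC at DIV 5, then chemicals with a media change at DIV 7, and were fixed at DIV 12. Synaptophysin puncta on MAP2-stained neurites per neuron were counted by high-content imaging, fitted relative to DMSO.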

[23] = CCTE_Mundy_HCI_Cortical_Synap_Neur_Matur_SynapseCount: CCTE's Synaptogenesis and Neurite Maturation Assay in rat cortical cells for Synapse Count, Mundy Lab (AID 2284218)
Method in brief: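 Rat primary cortical cultures, AraC at DIV 5, chemical dosing DIV 7 to DIV 12 (288.33 h). Fixed cells stained for MAP2, synaptophysin and Hoechst; synapses per neuron counted by high-content imaging, loss of signal versus DMSO.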

[24] = CCTE_Mundy_HCI_Cortical_Synap_Neur_Matur_NeuriteCount: CCTE's Synaptogenesis and Neurite Maturation Assay in rat cortical cells for Neurite Count, Mundy Lab (AID 2284222)
Method in brief: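 Rat primary cortical cells; AraC added at DIV 5, chemicals dosed with media change at DIV 7 through DIV 12. MAP2/synaptophysin/Hoechst immunostaining, high-content imaging of neurite number; fitted relative to DMSO.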

[25] = CCTE_Mundy_HCI_Cortical_Synap_Neur_Matur_CellBodySpotCount: CCTE's Synaptogenesis and Neurite Maturation Assay in rat cortical cells for Cell Body Spot Count, Mundy Lab (AID 2284223)
Method in brief: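 Rat primary cortical cultures received AraC at DIV 5 to arrest glia, were dosed with chemical at DIV 7 with media change, and were fixed at DIV 12 (288.33 h). Synaptophysin puncta on MAP2-positive cell bodies per neuron were counted by high-content imaging versus DMSO.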

[26] = CCTE_Mundy_HCI_Cortical_Synap_Neur_Matur_NeuronCount: CCTE's Synaptogenesis and Neurite Maturation Assay in rat cortical cells for Neuron Count, Mundy Lab (AID 2284242; active = hit-call score of the fitted dose curve at least 0.9, where 1 is the maximum;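 note: hits reduce neuron count versus DMSO baseline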)
Method in brief: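 Rat primary cortical cells, AraC added at DIV 5, dosed with media change from DIV 7 to DIV 12. Fixed, Hoechst-stained and immunolabelled for MAP2 and synaptophysin; neuron number counted by high-content imaging, loss fitted versus DMSO.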

Measured: AC50

[O]=[V]([OH])([OH])[OH]
inactive: [1] | [4] | [6] | [7] | [8] | [9] | [10] | [13]
active: [2] 15 µM | [3] 15 µM | [5] 9.39 µM | [11] 10.7 µM | [12] 15 µM | [14] 13.9 µM | [15] 15 µM | [16] 24.3 µM | [17] 28 µM | [18] 4.55 µM | [19] 13.6 µM | [20] 40.2 µM | [21] 27 µM | [22] 11.6 µM | [23] 15.4 µM | [24] 78.5 µM | [25] 44.3 µM | [26] 19.6 µM
